Screening data deposited in PubChem BioAssay by The Scripps Research Institute Molecular Screening Center.
In the library only some 1.3% were active in any assay of this set; here they are far more common.
LYPLA1 inh: LYPLA1 inhibitors, primary screen, counter-screen for PME1 inhibitor project, biochemical, fluorescence polarization, FP-Rh probe ABPP; hit rate 0.16% among 320,000; recombinant LYPLA1; inhibition, % at 5.9 µM;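 active means inhibition above the mean of all tested compounds plus 3 SD, set per campaign, cut at about 14% in these data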;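 further: inhibitors block serine hydrolase probe labeling of LYPLA1 so polarization falls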
PREPL inh: PREPL enzyme inhibitors, primary screen, biochemical, fluorescence polarization; AID 2751, 2010; recombinant PREPL, fluorescence polarization activity-based probe; hit rate 0.68% among 320,000; Prolyl endopeptidase-like (Homo sapiens), Q4J6C6; inhibition, % at 5.96 µM; in the data active means inhibition above about 43%
Target sequence (Q4J6C6 whole entry, looked up): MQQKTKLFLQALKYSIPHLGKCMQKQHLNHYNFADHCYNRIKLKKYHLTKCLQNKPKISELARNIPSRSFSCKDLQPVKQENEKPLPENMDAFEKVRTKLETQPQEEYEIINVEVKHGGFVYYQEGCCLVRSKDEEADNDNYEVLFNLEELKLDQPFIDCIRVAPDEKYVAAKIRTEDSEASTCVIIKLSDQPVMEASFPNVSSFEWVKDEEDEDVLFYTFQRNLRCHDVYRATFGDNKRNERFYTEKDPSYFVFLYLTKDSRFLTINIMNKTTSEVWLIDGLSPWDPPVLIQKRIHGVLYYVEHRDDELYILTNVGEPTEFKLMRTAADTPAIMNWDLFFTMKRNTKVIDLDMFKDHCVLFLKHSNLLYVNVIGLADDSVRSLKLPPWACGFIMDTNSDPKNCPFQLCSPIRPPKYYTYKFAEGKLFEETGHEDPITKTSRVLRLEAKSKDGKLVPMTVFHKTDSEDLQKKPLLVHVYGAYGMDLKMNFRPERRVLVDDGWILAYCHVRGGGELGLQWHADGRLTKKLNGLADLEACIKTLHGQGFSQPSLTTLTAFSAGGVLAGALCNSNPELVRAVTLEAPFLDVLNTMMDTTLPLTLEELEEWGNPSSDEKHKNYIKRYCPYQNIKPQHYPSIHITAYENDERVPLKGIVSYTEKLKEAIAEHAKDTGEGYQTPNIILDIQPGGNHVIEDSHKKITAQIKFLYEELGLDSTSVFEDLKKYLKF
PME-1 inh: PME-1 inhibitors via competitive probe labeling, primary screen, biochemical, fluorescence polarization, FP-Rh probe, HTS; Protein phosphatase methylesterase 1 (Homo sapiens), Q9Y570; recombinant PME-1; inhibition, % at 5.9 µM; hit rate 0.53% among 320,000; AID 2130, 2009;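 active means inhibition above the campaign mean of all compounds plus 3 SD, cut at about 26% in these data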;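 further: competitive labeling of PME-1 active site by serine hydrolase directed probe; inhibitors block probe labeling so polarization falls and inhibition rises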
Fam108B inh: mouse Fam108B serine hydrolase inhibitors, primary screen, counter-screen for RBBP9 inhibitor project, biochemical, fluorescence polarization. recombinant Fam108B, FP-Rh probe fluorescence polarization. inhibition, % at 9.51 µM. hit rate 0.33% among 300,000;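 active means inhibition above the screen mean inhibition plus 3 SD, computed separately per campaign, cut at about 18% in these data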;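 further: inhibitors lower polarization as less probe binds the enzyme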
LYPLA2 counter: LYPLA2 inhibitors, primary screen, counter-screen for PME1 inhibitor project, biochemical, fluorescence polarization, FP-Rh probe ABPP; Acyl-protein thioesterase 2 (Homo sapiens), O95372; inhibition, % at 5.9 µM; recombinant LYPLA2; hit rate 0.38% among 320,000;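 active means inhibition above the screen-wide mean plus 3 SD, limit set per campaign, cut at about 26% in these data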
LYPLA2 confirm: LYPLA2 inhibitors, retest, confirmation, counter-screen for PME1 inhibitor project, biochemical, fluorescence polarization, FP-Rh probe ABPP | shares compounds with LYPLA2 counter | recombinant LYPLA2 | inhibition, % at 5.9 µM | hit rate 72% among 1,100;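 active means mean inhibition across replicates above the hit cutoff set in the primary screen, cut at about 26% in these data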;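 further: blocked labeling of the enzyme by serine hydrolase FP-Rh probe lowers polarization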
LYPLA2 gel ABPP: LYPLA2 inhibitors in proteome, late-stage follow-up, gel-based competitive ABPP, fluorescence, assay provider; shares compounds with LYPLA2 counter; rhLYPLA2 in mouse brain proteome, gel ABPP FP-Rh; inhibition, % at 20 µM; hit rate 30% among 150; AID 652029, 2013;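 active means inhibition of LYPLA2 enzyme probe labeling above about 50%, limit read from the data; inactive means inhibition below that limit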;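 further: loss of FP-Rh probe labeling of the LYPLA2 gel band measured as band density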
Hits are given with their value; 0 = inactive; - = no result shown.

SMILES	LYPLA1 inh	PREPL inh	PME-1 inh	Fam108B inh	LYPLA2 counter	LYPLA2 confirm	others
CCOC(=O)c1[nH]c(CN2CCN(c3ccc(OC)cc3)CC2)c(C(=O)OCC)c1C	0	0	0	0	27	0
COc1ccc(/C=C2\SC(=O)N(CC(=O)Nc3cccnc3)C2=O)cc1OC	0	0	0	0	35	26
CC(C)CN(CC(C)C)C(=O)C12CCC(C)(C(=O)O1)C2(C)C (stereo not drawn)	0	0	0	0	0	-
COc1ccc(C(=O)ON=C2CCN(c3ccc([N+](=O)[O-])cc3)CC2)cc1	0	0	0	0	35.1	38.7
O=C(NCc1cccc(F)c1)C1CCC(=O)N(C2CC2)C1 (stereo not drawn)	0	0	0	0	0	-
Cc1nc2ccccc2nc1OCC(=O)Nc1ccccc1	0	0	0	0	0	-
CCCOc1ccc(C2NC(=O)NC2=O)cc1 (stereo not drawn)	0	0	0	0	0	-
Cc1nn(-c2ccccc2)c2sc(C(=O)OC3CCOC3=O)cc12 (stereo not drawn)	0	0	0	0	36	43
COc1cccc(NC(=O)COc2nc3ccccc3nc2C)c1	0	0	0	0	27	32
CC1CCCN(S(=O)(=O)c2ccc(C(=O)Nc3ccccc3-c3nc4ccccc4[nH]3)cc2)C1 (stereo not drawn)	0	0	0	0	0	-
Cc1ccccc1NC(=O)Cn1nnc2sc3c(c2c1=O)CC(C)(C)OC3	0	0	0	0	0	-
O=C(O)c1cccc(N2C(=O)c3ccc(C(=O)c4cccc([N+](=O)[O-])c4)cc3C2=O)c1	0	0	0	0	45.0	58.5	LYPLA2 gel ABPP=0
O=C(O)CN1C(=O)/C(=C\c2cccc(OCc3ccc(Cl)cc3)c2)SC1=S	0	0	0	0	28	27
Cc1cc(C)cc(C(=O)N[C@@H](C)C(=O)N2CCC3(CC2)NCCc2[nH]cnc23)c1	0	0	0	0	0	-
COc1ccc(CC(=O)Nc2cccc(-c3nnc(-c4ccc(C)cc4)o3)c2)cc1OC	0	0	0	0	31	0
O=c1cc(Cl)c(-c2ccccc2)nn1Cc1ccc(Cl)cc1	0	0	0	0	26	35
Cc1nnc(NC(=O)Cn2nc(C)c3ccccc3c2=O)s1	0	0	0	0	0	-
CC(=O)c1ccc(N2CCN(c3ncc(C(F)(F)F)cc3Cl)CC2)cc1	0	0	0	0	0	-
CCOC(=O)Nc1nc(-c2ccc(Cl)cc2Cl)cs1	0	0	0	0	0	-
O=C(N/N=C/c1cccc(Oc2ccc([N+](=O)[O-])cc2[N+](=O)[O-])c1)c1cncc(Br)c1	0	0	0	0	45	39
COc1ccc([C@H]2CC(=O)C=C(c3ccc(F)cc3OCc3ccccc3)C2)cc1OC	0	0	0	-	27	0
Cc1cc(C)c(C#N)c(SCc2[nH]nc3c2C(c2ccc(F)cc2)C(C#N)=C(N)O3)n1 (stereo not drawn)	0	0	0	0	40	36
Cc1ccc(C(=O)N2CC(=O)Nc3ccc(F)cc3C2c2ccccc2)cc1[N+](=O)[O-] (stereo not drawn)	0	0	0	0	34	34
Cn1c(-c2ccccc2)cnc1NCc1cc2c(cc1[N+](=O)[O-])OCO2	0	0	0	0	29	41
CC(=O)c1ccc(OCCCC(=O)NCCc2ccccc2)cc1	0	0	0	0	0	-
SMILES	LYPLA1 inh	PREPL inh	PME-1 inh	Fam108B inh	LYPLA2 counter	LYPLA2 confirm	others
CC1Cc2ccccc2C(CCc2ccccc2)=N1 (stereo not drawn)	0	0	0	0	0	-
O=C(COc1ccc(Br)cc1Cl)NNC(=O)c1ccccc1	0	0	0	-	0	-
Cc1sc2ncnc(OCC(=O)c3ccc(S(=O)(=O)N4CCCC4)cc3)c2c1C	0	0	0	0	28	0
Cc1noc(C)c1S(=O)(=O)N(C)C[C@H]1Oc2c(NC(=O)Nc3ccccc3)cccc2C(=O)N([C@H](C)CO)C[C@@H]1C	-	0	-	-	-	-
O=C(NCc1ccccn1)c1ccc(OC2CCN(Cc3cccs3)CC2)cc1	0	0	0	0	28	0
O=C(CN1CCC(c2nc3ccccc3s2)CC1)N1CCCCC1	0	0	0	0	0	-
CCOc1ccccc1C(=O)NCC(=O)N1CCN(Cc2ccc3c(c2)OCO3)CC1	0	0	0	-	62	57	LYPLA2 gel ABPP=0
O=C(Nc1nc2ccc([N+](=O)[O-])cc2s1)c1c(F)cccc1F	0	0	0	0	0	-
O=C(NCC1CCCO1)c1ccc(NC(=O)c2cc(F)c(F)cc2Cl)cc1 (stereo not drawn)	0	0	0	0	0	-
COc1ccc([C@H]2CC(=O)C=C(c3cccc(C#N)c3)C2)cc1	0	0	0	-	33	26
CC(=O)Nc1ccc(N2CCN(c3ccc(C(F)(F)F)cn3)CC2)nc1	0	0	0	0	52.3	51.0	LYPLA2 gel ABPP=0
O=C(CCCc1c[nH]c2ccccc12)NCCc1c[nH]c2ccccc12	0	0	0	0	0	-
O=C(O)c1cccc2c1C(=O)c1ccc(-c3ccc(F)cc3OCc3ccccc3)cc1S2(=O)=O	0	0	0	-	35	29
COc1ccc2c(c1)O[C@H](c1ccc3c(c1)OCO3)[C@@H](O)C2=O	0	0	0	0	64	58	LYPLA2 gel ABPP=0
CCN(CC)C(=O)c1ccc(N)cc1	0	0	0	0	0	-
Cc1cc(C)n(CC(O)CN2c3ccccc3Sc3ccccc32)n1 (stereo not drawn)	0	0	0	0	0	-
CCN(Cc1ccccc1)C(=O)Cn1cc(S(=O)(=O)NC)c(S(=O)(=O)NC)c1	0	0	0	0	0	-
COc1ccc(OC)c(-c2cc(C(=O)Nc3c(C)nn(Cc4ccccc4)c3C)no2)c1	0	0	0	0	61	66	LYPLA2 gel ABPP=64
CN(CC(=O)O/N=C(\N)c1ccccn1)S(=O)(=O)c1ccc(Br)cc1	0	0	0	0	40	0
Cc1cc(C)c[n+](C(C)C(=O)c2ccc(-c3ccccc3)cc2)c1 (stereo not drawn)	0	0	0	0	0	-
Cc1cccc(N2CCC(N3CCN(C4CCCCC4)C(CCO)C3)CC2)c1C (stereo not drawn)	0	0	0	0	0	-
O=C(c1ccc(CNS(=O)(=O)c2ccccc2)cc1)N1CCN(Cc2ccccc2)CC1	0	0	0	0	33	32
